For 68 compounds, INHIBITION results are on record in ChEMBL document CHEMBL4513216, “Probing the Open Global Health Chemical Diversity Library for Multistage-Active Starting Points for Next-Generation Antimalarials” (ACS Infect Dis, 2020).

The campaign covered roughly 69,000 compounds. About 8,600 (12%) showed an effect of 50% or more. What follows is part of a selection rich in strong results, with near analogues and random picks from the rest.

In this assay the test system is Plasmodium berghei. Put plainly: Screen against P. berghei liver stage (PbLuc), transformed with Luciferase, at 10uM. Type of assay: functional, HepG2. Conditions: tested at 10 uM.
With `CN(CCCc1cnn(C)c1)C(=O)C1CCC(=O)N(C2CCCC2)C1` (stereo not drawn), the INHIBITION is listed as -7.85%.

With `COc1ccc2c(c1)C(=O)NC1(CC2)CCN(Cc2ccccc2)C1` (stereo not drawn), the INHIBITION was 41.3%.

For the compound `CNC(=O)c1ccc(C(=O)N2CCCCC2Cn2cc(C)cn2)cn1` (stereo not drawn), the INHIBITION was determined as 24.6%.

With `O=C(NCC1OCCc2cn(CC3CCOCC3)nc21)c1ccncc1` (stereo not drawn), the INHIBITION is 32.2%.

For the compound `COc1ncccc1NC(=O)N1CCOCC1C` (stereo not drawn), the INHIBITION is 45.4%.

For `Cc1ncsc1CCNC(=O)Cn1nc(C)n(Cc2ccccc2)c1=O`, the INHIBITION is listed as -171%.

In the case of `Cn1cc(CN2CCCC23CCN(C(=O)c2ccccn2)CC3)cn1`, the INHIBITION is given as -17.1%.

With `Cc1cnc(CCN(C)C(=O)c2cccc(N(C)C)c2)s1`, the INHIBITION is 33.7%.

As for `COCCn1cncc1CN1CCCC(C)(c2ccccc2)C1` (stereo not drawn), the INHIBITION was 30.1%.

As for `Cc1cc(NC(=O)NCCCSc2nncn2C)no1`, the INHIBITION is 15%.

On to `Cc1nnc(NC(=O)NCc2ccc(F)cc2)s1`, for which the INHIBITION is reported as -162%.

Regarding `O=C(CC(F)(F)F)Nc1cc(F)ccc1OCC1CCCO1` (stereo not drawn), the INHIBITION is -6.14%.

With `CNC(=O)CCS(=O)(=O)Cc1nnnn1-c1ccccc1`, the INHIBITION is listed as 31.2%.

With `O=C(CCn1cnc2ccccc21)N1CCN2CCCCC2C1` (stereo not drawn), the INHIBITION is listed as 40.1%.

Take `CCCN(Cc1cccc(OCCO)c1)Cc1ccccc1OC`: the INHIBITION is on record as 25%.

Regarding `O=C1N[C@H]2OCCC[C@H]2[C@H](c2ccccc2)N1`, the INHIBITION came out at 52.2%.

Take `CN(Cc1ccccn1)C(=O)CNC(=O)N1CCc2ccccc2C1`: the INHIBITION was 21.2%.

As for `CCOc1ccc(C(=O)CCC(=O)N(C)Cc2snnc2C)cc1C`, the INHIBITION is 29.7%.

With `Cc1cccc(CNC2CC3(CCN(CCO)CC3)c3ccccc32)n1` (stereo not drawn), the INHIBITION stood at 52.1%.

As for `O=C(CN1C=Nc2ccccc2S1(=O)=O)NCC1CC1`, the INHIBITION is recorded as 29.2%.

For the compound `c1cn(-c2cnc(C3CCCNC3)cn2)cn1` (stereo not drawn), the INHIBITION was found to be 24.4%.

For the compound `O=C(NC1CC1)c1cc(NC(=O)N2CCCC(O)C2)ccc1Cl` (stereo not drawn), the INHIBITION is 28.5%.

For the compound `CCCNC(=O)c1cc2c([nH]c1=O)CC(c1cccs1)CC2=O` (stereo not drawn), the INHIBITION is listed as 41.8%.

For `NC(=O)N1CCCN(CCc2nc(-c3cccc(Cl)c3)no2)CC1`, the INHIBITION is reported as 2.22%.

`COc1cc(C)c(C(C)NC(=O)NCCCn2cncn2)cc1OC` (stereo not drawn): the INHIBITION is -19.4%.

Regarding `CN(C)S(=O)(=O)N1C[C@H]2CCC[C@@]2(COCc2cccnc2)C1`, the INHIBITION is reported as -136%.

Consider `O=C(COc1ccc(Cl)cc1)N1CCOCC1c1ncon1` (stereo not drawn), for which the INHIBITION worked out at 55.4%.

In the case of `COc1cccc(CNC(=O)c2nc3c(o2)CN(C(=O)N(C)C)C3)c1`, the INHIBITION came to 48.2%.

With `CCn1nnc2c1C(COCC(=O)N(C)C)CN(Cc1ccoc1)C2` (stereo not drawn), the INHIBITION turned out to be 53.4%.

For the compound `CCNC(=O)[C@@H]1C[C@@H](N)CN1C(=O)C1(c2ccc(OC)cc2)CCCC1`, the INHIBITION is recorded as 9.55%.

Take `O=S(=O)(NCCCn1cncn1)c1ccc2c(c1)CCC2`: the INHIBITION came to -58.1%.

Regarding `CCCc1cc(NC2CCc3nc(C(C)C)nn3C2)n2ncnc2n1` (stereo not drawn), the INHIBITION was -5.65%.

Consider `O=C(C1CCCO1)N1CCCn2c(nnc2Cn2ccnc2)C1` (stereo not drawn), for which the INHIBITION is listed as -12.4%.

In the case of `O=S(=O)(NCc1ccccc1)N1CCCN(c2ccncc2)CC1`, the INHIBITION came to 71.3%.

`CCC(=O)Nc1cccc(OCC(=O)N(C)Cc2nccn2CC)c1`: the INHIBITION came to 66.1%.

`CC(C)NC(=O)CCNC(=O)Nc1ccc(-n2cncn2)c(F)c1`: the INHIBITION came to -18%.

As to `O=C(CN1CCOCC1)N(c1ccccc1)c1ccccc1`, the INHIBITION is 78.8%.

As for `Cc1ccc(CCCC(=O)N2CCC(CS(N)(=O)=O)CC2)s1`, the INHIBITION is recorded as -0.554%.

On to `O=C(NCC(F)F)c1cnc(C2CCCN2)cn1` (stereo not drawn), for which the INHIBITION stood at 61.05%.

Take `CCC(O)CN(CC(=O)Nc1cc(C)no1)c1ccccc1` (stereo not drawn): the INHIBITION came to 16.8%.

`CCNc1ccnc(NC2CCN(CC(N)=O)CC2)n1`: the INHIBITION was -9.92%.

For `CCSCCNc1nc(-c2ccccn2)nc2c1c(C)nn2C`, the INHIBITION is recorded as 51.3%.

For `CCCNC(=O)c1cccc(CNCc2csc(CC)n2)c1`, the INHIBITION was determined as 12.3%.

On to `CCOCCC(=O)Nc1cccc(Cl)c1C(N)=O`, for which the INHIBITION is reported as -39.2%.

`CCNC(=O)N(C)Cc1ccc(SC)c(OC)c1`: the INHIBITION amounted to 55.1%.

Take `CN1CCN(c2ccc(F)cc2NC(=O)NCC[S+](C)[O-])CC1` (stereo not drawn): the INHIBITION turned out to be -33%.

For the compound `Cn1cccc1C(=O)N[C@@H]1CN(Cc2cccs2)[C@@H]2COC[C@@H]21`, the INHIBITION is given as -4.88%.

Take `Cc1noc(C)c1CN1CC[C@H]2OCC[C@@]2(C(=O)N2CCOCC2)C1`: the INHIBITION is recorded as 47.4%.

As to `COCCN1CCC2(CC1)CN(C(C)=O)c1ccc(C)cc12`, the INHIBITION was determined as -33%.

`COCC(C)N1CCc2onc(-c3ccc(F)c(F)c3)c2C1` (stereo not drawn): the INHIBITION is on record as 16.7%.

Consider `CS(=O)(=O)CCCSCc1ccc(Br)c(F)c1`, for which the INHIBITION is listed as -59.7%.

As to `CC(C)Sc1ccc(C(C)NC(=O)CNS(C)(=O)=O)cc1` (stereo not drawn), the INHIBITION is listed as 38%.

Turning to `CSc1ccc(CN(C(=O)c2cc(=O)[nH]c(=O)[nH]2)C2CC2)cc1`, the INHIBITION is 59.1%.

As for `NC(=O)CN1CCC(c2cccc(Oc3ccccc3)n2)CC1`, the INHIBITION was found to be -11.4%.

On to `Cc1cc(NC(=O)N2CCCC2C(=O)NC2CC2)c2ncccc2c1` (stereo not drawn), for which the INHIBITION is given as 22.6%.

Take `O=C(c1ccccn1)N1C[C@H]2CC[C@@H](C1)N(C(=O)CCC1CCCC1)C2`: the INHIBITION is on record as -36.6%.

With `CCCC(C)NC1CCN(c2ccc(-n3ccnc3C)cc2)CC1` (stereo not drawn), the INHIBITION was 52.1%.

As for `Cc1nn(-c2ccccc2)nc1C(=O)NCC(c1ccsc1)N(C)C` (stereo not drawn), the INHIBITION was found to be 57.2%.

Take `O=C1N(CC2CC2)C(c2cncs2)NC12CCCC2` (stereo not drawn): the INHIBITION is 49%.

`Cc1cc(NC(=O)c2ccc(F)cc2Br)n(C)n1`: the INHIBITION is reported as -18.5%.

As for `Cc1ncsc1-c1nnc(C2CCN(Cc3cccc(Cl)c3)CC2)o1`, the INHIBITION is listed as -6.3%.

For `CN(Cc1cccc(O)c1)CC1CCCN(CCc2ccc(Cl)cc2)C1` (stereo not drawn), the INHIBITION was found to be 73.5%.

As for `Cc1cn2nc(N3CCN(Cc4nc(C(C)C)no4)CC3)sc2n1`, the INHIBITION is listed as 42%.

As for `CSCC[C@H](N)C(=O)NCc1cc2n(n1)CCCN(C(=O)C1CCC1)C2`, the INHIBITION was determined as 28.5%.

Consider `CCC(CN1CCCC1)NC(=O)Cc1c(C)[nH]c2cc(C)cc(C)c12` (stereo not drawn), for which the INHIBITION was 6.32%.

For `CC(C)(C)NC(=O)Cn1nc(C2CC2)cc(C(F)(F)F)c1=O`, the INHIBITION is 28.7%.

For `Cc1[nH]ncc1C(=O)N1CCCC(c2cc(C(F)(F)F)[nH]n2)C1` (stereo not drawn), the INHIBITION is on record as 24%.

With `Cc1ccc(OCCN(C)C(C)c2cccc(S(N)(=O)=O)c2)cc1` (stereo not drawn), the INHIBITION was -31.8%.
